# Records with an inconclusive call do not appear. Active and inactive are the calls of the source. Calls come from the whole dose curve; as a rule, active = well fitted cell-killing curve with a large enough effect in the repeat runs; inconclusive = weak or mixed curves, or effect the other way; inactive = no such curve, though single readings can be large or run the other way.
# Assay: qHTS assay for small molecule activators of the heat shock response signaling pathway - cell viability counter screen (AID 743209); note: nearly all actives have a fitted effect of over 50% in size
# Details: HSE-bla HeLa viability, CellTiter-Glo luminescence, 5 h; series mostly up to 62.6 µM; activity change, negative = cytotoxicity: at the top concentration
# Excerpt: U.S. Tox21 Program National Center for Advancing Translational Sciences [NCATS] NIH Chemical Genomics Center [NCGC] U.S. Environmental Protection Agency [EPA] National Institutes of Environmental Health Sciences [NIEHS] National Toxicology Program [NTP] U.S. Food and Drug Administration [FDA] Tox21 Assay Overview: Various chemicals, environmental and physiological stress conditions may lead to the activation of heat shock response/ unfolded protein response (HSR/UPR). There are three heat shock transcription factors (HSFs) (HSF-1, -2, and -4) mediating transcriptional regulation of the human HSR. To identify the compounds that activate HSR signaling, HSE-bla HeLa cell line (Invitrogen, Carlsbad, CA, USA) containing a beta-lactamase reporter gene under the control of the heat shock response elements was used to screen Tox21 10K compound library. The cytotoxicity of the Tox21 compound library against the HSE-bla HeLa cell line was tested in parallel by measuring the cell viability using CellTiter-Glo assay (Promega, Madison, WI) in the same wells.
# Tox21 Assay Protocol Summary: The CellSensor HSE-bla HeLa cells (Invitrogen, Carlsbad, CA, USA) were dispensed at 1500 cells/6uL/well into 1536-well black wall/clear bottom plates using a Multidrop combi (Thermo Fisher Scientific, Waltham, MA) dispenser. After the assay plates were incubated at 37 C and 5% CO2 overnight, 23 nL of compounds dissolved in DMSO, positive controls or DMSO only was transferred to the assay plate by a Pintool station (Kalypsys, San Diego, CA). The plates were incubated at 37 C for 5 h. After 1 uL of LiveBLAzerTM B/G FRET substrate was added using a Flying Reagent Dispenser (FRD, Beckman Coulter, Indianapolis, IN, USA), the plates were incubated at room temperature for 2.5 h, and fluorescence intensity was measured by an Envision plate reader (PerkinElmer, Shelton, CT). For cell viability readout that measures cytotoxicity, 3 ul/well of CellTiter-Glo reagent was added into the assay plates using a FRD. After 30 min incubation at room temperature, the luminescence intensity in the plates was measured using a ViewLux (PerkinElmer) plate reader.
# % is set by controls: 0 for no effect and ±100 for the full control effect.
row,Compound,"activity change, negative = cytotoxicity"
1,CC(C(=O)O)c1ccc(-c2ccccc2)c(F)c1 (stereo not given),0.679% (inactive)
2,Nc1cnn([C@@H]2O[C@H](CO)[C@@H](O)[C@H]2O)c(=O)n1,3.44% (inactive)
3,Cn1c(NCCN(CCO)CCCc2ccc([N+](=O)[O-])cc2)cc(=O)n(C)c1=O,0.857% (inactive)
4,Cc1ccc2c(ccc3ccccc32)c1,-4.06% [at 81.1 µM] (inactive)
5,Nc1nc(CC(=O)O)cs1,10.6% [at 81.1 µM] (inactive)
6,NC(=S)N/N=C/c1cccnc1,-15% (inactive)
7,C=CCCCCCC,-17.5% (inactive)
8,O=C(Cl)c1ccc([N+](=O)[O-])cc1,-1.9% (inactive)
9,C=C(C)C(=O)OC(C)C,7.61% (inactive)
10,CN(C)CC[C@@H](c1ccc(Br)cc1)c1ccccn1,-2.25% (inactive)
11,COCCO,6.34% (inactive)
12,CCN(CC)CCOC(=O)C1(c2ccccc2)CCCC1,17.4% (inactive)
13,C[C@H](CCC(=O)O)[C@H]1CC[C@H]2[C@@H]3[C@H](O)C[C@@H]4C[C@H](O)CC[C@]4(C)[C@H]3CC[C@]12C,-6.18% (inactive)
14,CN(C)CCCNCCCN,1.58% (inactive)
15,CCCCCCCCCC=O,-13% (inactive)
16,O=C1c2cccc(O)c2C(=O)c2c(O)cc(CO)cc21,-1.14% (inactive)
17,O=C1Nc2cc(Cl)ccc2Oc2ccccc21,3.15% (inactive)
18,O=C(c1ccccc1)c1ccc2n1CCC2C(=O)O (stereo not given),-4.34% (inactive)
19,Cc1ccccn1,7.41% (inactive)
20,CC(=O)OCCc1ccccc1,6.31% (inactive)

row,Compound,"activity change, negative = cytotoxicity"
1,CCN1CCC[C@H]1CNC(=O)c1c(OC)ccc(Br)c1OC,4.7% (inactive)
2,Cc1cc(CC(=O)O)c(C)n1-c1ccc(Cl)cc1,-26.2% (inactive)
3,O=C(O)/C=C/c1cnc[nH]1,-2.72% (inactive)
4,C1=Cc2ccccc2C1,-3.81% (inactive)
5,COC(Cc1ccccc1)OC,12.8% (inactive)
6,Oc1ccc2c(c1)OCO2,-7.43% (inactive)
7,O=C(Cl)c1c(Cl)cccc1Cl,-9.33% [at 81.1 µM] (inactive)
8,Oc1ccc(Sc2ccc(O)cc2)cc1,9.05% (inactive)
9,Nc1ccc(C(=O)Nc2ccccc2N)cc1,-5.68% (inactive)
10,O=C(O)c1cccc(N(Cc2cccnc2)c2ccc(OC(F)F)c(OC(F)F)c2)c1,-2.49% (inactive)
11,CC[C@H](C)[C@@H](C(=O)O)n1sc2ccccc2c1=O,-13.7% (inactive)
12,NC(N)=N/N=C/c1c(Cl)cccc1Cl,8.19% (inactive)
13,CCCCCCCCN(C)C,9.96% (inactive)
14,CC(=O)/C(C)=C/C1C(C)=CCCC1(C)C (stereo not given),-2.41% (inactive)
15,Cn1c(=O)c2c(ncn2CC(O)CO)n(C)c1=O (stereo not given),-2.83% (inactive)
16,CCCCCCCCCCCCCCCCCBr,-4.25% [at 29.1 µM] (inactive)
17,O=C(O)Cn1c(C(=O)Nc2nc(-c3ccccc3Cl)cs2)cc2ccccc21,14.9% (inactive)
18,Cc1cc(C)c(S(=O)(=O)O)cc1N=Nc1cc(S(=O)(=O)O)c2ccccc2c1O,6.2% (inactive)
19,CC(C)(C)c1ccc(S)cc1,-8.96% (inactive)
20,Cc1cccc(Oc2ccccc2)c1,-1.38% (inactive)

# — PubChem BioAssay (Tox21)
